# Measurements from publication PMC8384837, “Expanding the binding specificity for RNA recognition by a PUF domain”.
# Legend:
# Test in all cases: yeast three-hybrid, YBZ-1, SC-Leu-His + 0.5 mM 3-AT, 4 days
# Conditions in all cases: tags: N-Gal4 AD-HA kept; label: inside an RPR1-promoter hybrid RNA with tandem MS2 sites; ssRNA
# PUM1 PUF domain R7-ERG = PUM1 PUF domain R7-ERG (Homo sapiens, UniProt Q14671 828-1176, S1079E;N1080R;E1083G)
# Method in brief: (§1)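 The interaction score is the logarithmic change in variant frequency from input to selection. It uses log2, with a pseudocount of 1 for absent variants, and frequencies came from PCR-amplified, Illumina-sequenced repeat regions. The libraries were Pumilio-1 PUF domains randomized at the three base-contacting residues per repeat, co-expressed with matching RNA elements in strain YBZ-1 (LexA–MS2 coat fusion, HIS3 reporter). Plating lasted four days on SC-Leu (input) or SC-Leu-His + 0.5 mM 3-AT (selection).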
# PUM1 PUF domain R7-KQC = PUM1 PUF domain R7-KQC (Homo sapiens, UniProt Q14671 828-1176, S1079K;N1080Q;E1083C)
# Sequence of PUM1 PUF domain R7-KQC (Q14671 828-1176 S1079K/N1080Q/E1083C): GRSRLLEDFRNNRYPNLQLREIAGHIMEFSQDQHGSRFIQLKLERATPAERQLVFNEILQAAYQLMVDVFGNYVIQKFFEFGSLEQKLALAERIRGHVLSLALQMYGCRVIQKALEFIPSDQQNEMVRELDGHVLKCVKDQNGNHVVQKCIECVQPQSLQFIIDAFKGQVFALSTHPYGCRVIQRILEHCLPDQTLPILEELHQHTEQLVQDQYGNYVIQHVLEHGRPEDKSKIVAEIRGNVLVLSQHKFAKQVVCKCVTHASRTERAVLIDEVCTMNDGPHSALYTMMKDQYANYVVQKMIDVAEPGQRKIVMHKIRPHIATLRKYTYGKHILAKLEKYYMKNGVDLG
# Method in brief: as §1
# PUM1 PUF domain R3-MPR = PUM1 PUF domain R3-MPR (Homo sapiens, UniProt Q14671 828-1176, C935M;R936P;Q939R)
# Method in brief: as §1
# PUM1 PUF domain R6-RWA = target: T1, PUM1 PUF domain R6-RWA (Homo sapiens, UniProt Q14671 828-1176, N1043R;Y1044W;Q1047A)
# T1 sequence: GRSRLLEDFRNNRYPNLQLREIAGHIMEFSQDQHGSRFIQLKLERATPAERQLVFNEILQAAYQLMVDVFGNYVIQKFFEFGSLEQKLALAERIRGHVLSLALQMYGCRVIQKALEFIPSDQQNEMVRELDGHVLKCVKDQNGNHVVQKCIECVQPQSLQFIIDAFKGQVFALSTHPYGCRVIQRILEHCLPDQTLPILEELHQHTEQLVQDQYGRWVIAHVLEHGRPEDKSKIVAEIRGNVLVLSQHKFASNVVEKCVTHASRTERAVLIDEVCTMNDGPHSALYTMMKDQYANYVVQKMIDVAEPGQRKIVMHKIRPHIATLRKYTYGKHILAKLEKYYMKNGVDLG
# Method in brief: as §1
# PUM1 PUF domain R8-RFW = PUM1 PUF domain R8-RFW (Homo sapiens, UniProt Q14671 828-1176, N1122R;Y1123F;Q1126W)
# Sequence of PUM1 PUF domain R8-RFW (Q14671 828-1176 N1122R/Y1123F/Q1126W): as the sequence (Q14671 828-1176 S1079K/N1080Q/E1083C) above, with K252S, Q253N, C256E, N295R, Y296F, Q299W counted along it
# Method in brief: as §1
# PUM1 PUF domain R2-LWH = PUM1 PUF domain R2-LWH (Homo sapiens, UniProt Q14671 828-1176, N899L;Y900W;Q903H)
# Sequence of PUM1 PUF domain R2-LWH (Q14671 828-1176 N899L/Y900W/Q903H): as the sequence (Q14671 828-1176 S1079K/N1080Q/E1083C) above, with N72L, Y73W, Q76H, K252S, Q253N, C256E counted along it
# Method in brief: as §1
# PUM1 PUF domain R4-WST = PUM1 PUF domain R4-WST (Homo sapiens, UniProt Q14671 828-1176, N971W;H972S;Q975T)
# Sequence of PUM1 PUF domain R4-WST (Q14671 828-1176 N971W/H972S/Q975T): as the sequence (Q14671 828-1176 S1079K/N1080Q/E1083C) above, with N144W, H145S, Q148T, K252S, Q253N, C256E counted along it
# Method in brief: as §1
# PUM1 PUF domain R5-KAT = PUM1 PUF domain R5-KAT (Homo sapiens, UniProt Q14671 828-1176, C1007K;R1008A;Q1011T)
# Method in brief: as §1
# PUM1 PUF domain R5-RMV = PUM1 PUF domain R5-RMV (Homo sapiens, UniProt Q14671 828-1176, C1007R;R1008M;Q1011V)
# Method in brief: as §1
# PUM1 PUF domain R5-CKR = PUM1 PUF domain R5-CKR (Homo sapiens, UniProt Q14671 828-1176, R1008K;Q1011R)
# Method in brief: as §1
# PUM1 PUF domain R1-NSR = PUM1 PUF domain R1-NSR (Homo sapiens, UniProt Q14671 828-1176, S863N;R864S;Q867R)
# Method in brief: as §1
# PUM1 PUF domain R1-GMK = PUM1 PUF domain R1-GMK (Homo sapiens, UniProt Q14671 828-1176, S863G;R864M;Q867K)
# Method in brief: as §1
# PUM1 PUF domain R4-VNC = PUM1 PUF domain R4-VNC (Homo sapiens, UniProt Q14671 828-1176, N971V;H972N;Q975C)
# Method in brief: as §1
# PUM1 PUF domain R4-NRS = PUM1 PUF domain R4-NRS (Homo sapiens, UniProt Q14671 828-1176, H972R;Q975S)
# Sequence of PUM1 PUF domain R4-NRS (Q14671 828-1176 H972R/Q975S): as the sequence (Q14671 828-1176 S1079K/N1080Q/E1083C) above, with H145R, Q148S, K252S, Q253N, C256E counted along it
# Method in brief: as §1
# PUM1 PUF domain R4-MPC = PUM1 PUF domain R4-MPC (Homo sapiens, UniProt Q14671 828-1176, N971M;H972P;Q975C)
# Sequence of PUM1 PUF domain R4-MPC (Q14671 828-1176 N971M/H972P/Q975C): as the sequence (Q14671 828-1176 S1079K/N1080Q/E1083C) above, with N144M, H145P, Q148C, K252S, Q253N, C256E counted along it
# Method in brief: as §1
# PUM1 PUF domain R8-QFK = PUM1 PUF domain R8-QFK (Homo sapiens, UniProt Q14671 828-1176, N1122Q;Y1123F;Q1126K)
# Sequence of PUM1 PUF domain R8-QFK (Q14671 828-1176 N1122Q/Y1123F/Q1126K): as the sequence (Q14671 828-1176 S1079K/N1080Q/E1083C) above, with K252S, Q253N, C256E, N295Q, Y296F, Q299K counted along it
# Method in brief: as §1
# PUM1 PUF domain R1-RTT = PUM1 PUF domain R1-RTT (Homo sapiens, UniProt Q14671 828-1176, S863R;R864T;Q867T)
# Sequence of PUM1 PUF domain R1-RTT (Q14671 828-1176 S863R/R864T/Q867T): as the sequence (Q14671 828-1176 S1079K/N1080Q/E1083C) above, with S36R, R37T, Q40T, K252S, Q253N, C256E counted along it
# Method in brief: as §1
sequence,measurement,setting,value
GGCUAGAACUAGUGGAUCCCCCGGCGCCCGGCGGCUCGAGCCCGGGUAAGUUUAAAUAGUCUGCAUGCCGCCGGGCGCCAUGCCUGCAGGUCGACUCUAGAAAACAUG,binding signal,PUM1 PUF domain R7-ERG,4.23 log2 enrichment (interaction score)
GGCUAGAACUAGUGGAUCCCCCGGCGCCCGGCGGCUCGAGCCCGGGUAAGUCUAAAUAGUCUGCAUGCCGCCGGGCGCCAUGCCUGCAGGUCGACUCUAGAAAACAUG,binding signal,PUM1 PUF domain R7-ERG,2.98 log2 enrichment (interaction score)
same,binding signal,PUM1 PUF domain R7-KQC,2.83 log2 enrichment (interaction score)
GGCUAGAACUAGUGGAUCCCCCGGCGCCCGGCGGCUCGAGCCCGGGUAAGUGUAAUUAGUCUGCAUGCCGCCGGGCGCCAUGCCUGCAGGUCGACUCUAGAAAACAUG,binding signal,PUM1 PUF domain R3-MPR,2.67 log2 enrichment (interaction score)
GGCUAGAACUAGUGGAUCCCCCGGCGCCCGGCGGCUCGAGCCCGGGUAAGUGUAAAUAGUCUGCAUGCCGCCGGGCGCCAUGCCUGCAGGUCGACUCUAGAAAACAUG,binding signal,PUM1 PUF domain R3-MPR,0.58 log2 enrichment (interaction score)
same,binding signal,PUM1 PUF domain R6-RWA,5.03 log2 enrichment (interaction score)
same,binding signal,PUM1 PUF domain R8-RFW,4.68 log2 enrichment (interaction score)
same,binding signal,PUM1 PUF domain R2-LWH,2.74 log2 enrichment (interaction score)
same,binding signal,PUM1 PUF domain R4-WST,0.36 log2 enrichment (interaction score)
GGCUAGAACUAGUGGAUCCCCCGGCGCCCGGCGGCUCGAGCCCGGGUAAGUGUCAAUAGUCUGCAUGCCGCCGGGCGCCAUGCCUGCAGGUCGACUCUAGAAAACAUG,binding signal,PUM1 PUF domain R5-KAT,3.96 log2 enrichment (interaction score)
same,binding signal,PUM1 PUF domain R5-RMV,3.48 log2 enrichment (interaction score)
same,binding signal,PUM1 PUF domain R5-CKR,5.95 log2 enrichment (interaction score)
GGCUAGAACUAGUGGAUCCCCCGGCGCCCGGCGGCUCGAGCCCGGGUAAGUGUAAAUUGUCUGCAUGCCGCCGGGCGCCAUGCCUGCAGGUCGACUCUAGAAAACAUG,binding signal,PUM1 PUF domain R1-NSR,0.4 log2 enrichment (interaction score)
same,binding signal,PUM1 PUF domain R1-GMK,3.16 log2 enrichment (interaction score)
GGCUAGAACUAGUGGAUCCCCCGGCGCCCGGCGGCUCGAGCCCGGGUAAGUGUAAAUCGUCUGCAUGCCGCCGGGCGCCAUGCCUGCAGGUCGACUCUAGAAAACAUG,binding signal,PUM1 PUF domain R1-NSR,2.5 log2 enrichment (interaction score)
GGCUAGAACUAGUGGAUCCCCCGGCGCCCGGCGGCUCGAGCCCGGGUAAGUGUUAAUAGUCUGCAUGCCGCCGGGCGCCAUGCCUGCAGGUCGACUCUAGAAAACAUG,binding signal,PUM1 PUF domain R5-CKR,1.55 log2 enrichment (interaction score)
GGCUAGAACUAGUGGAUCCCCCGGCGCCCGGCGGCUCGAGCCCGGGUAAGUGUACAUAGUCUGCAUGCCGCCGGGCGCCAUGCCUGCAGGUCGACUCUAGAAAACAUG,binding signal,PUM1 PUF domain R4-VNC,3.19 log2 enrichment (interaction score)
GGCUAGAACUAGUGGAUCCCCCGGCGCCCGGCGGCUCGAGCCCGGGUAAGUGAAAAUAGUCUGCAUGCCGCCGGGCGCCAUGCCUGCAGGUCGACUCUAGAAAACAUG,binding signal,PUM1 PUF domain R6-RWA,4.28 log2 enrichment (interaction score)
GGCUAGAACUAGUGGAUCCCCCGGCGCCCGGCGGCUCGAGCCCGGGUAAGUGUAUAUAGUCUGCAUGCCGCCGGGCGCCAUGCCUGCAGGUCGACUCUAGAAAACAUG,binding signal,PUM1 PUF domain R4-NRS,2.58 log2 enrichment (interaction score)
same,binding signal,PUM1 PUF domain R4-MPC,3.15 log2 enrichment (interaction score)
same,binding signal,PUM1 PUF domain R4-WST,2.45 log2 enrichment (interaction score)
GGCUAGAACUAGUGGAUCCCCCGGCGCCCGGCGGCUCGAGCCCGGGUAAGCGUAAAUAGUCUGCAUGCCGCCGGGCGCCAUGCCUGCAGGUCGACUCUAGAAAACAUG,binding signal,PUM1 PUF domain R8-RFW,6.4 log2 enrichment (interaction score)
same,binding signal,PUM1 PUF domain R8-QFK,4.17 log2 enrichment (interaction score)
GGCUAGAACUAGUGGAUCCCCCGGCGCCCGGCGGCUCGAGCCCGGGUAAGUGUAAAAAGUCUGCAUGCCGCCGGGCGCCAUGCCUGCAGGUCGACUCUAGAAAACAUG,binding signal,PUM1 PUF domain R2-LWH,7.08 log2 enrichment (interaction score)
GGCUAGAACUAGUGGAUCCCCCGGCGCCCGGCGGCUCGAGCCCGGGUAAGUGUAAAUGGUCUGCAUGCCGCCGGGCGCCAUGCCUGCAGGUCGACUCUAGAAAACAUG,binding signal,PUM1 PUF domain R1-RTT,3.14 log2 enrichment (interaction score)
